Test results reported in PubChem BioAssay AID588849 (Broad Institute, 2011).
Measured potencies and affinities stand elsewhere. The source made the active and inactive calls. The rule behind the calls is not given here.

molecular target: CAAX prenyl protease 2 (Homo sapiens) (UniProt Q9Y256); assay: inhibition of Ras-converting CAAX protease Rce1 – biochemical, yeast membranes, quenched-peptide fluorescence, cherry-pick, dose response (AID 588849); conditions: yeast membrane fractions expressing human Rce1, quenched-peptide fluorescence, 4 h; series mostly up to 10 µM
Sequence (Q9Y256 whole entry, looked up): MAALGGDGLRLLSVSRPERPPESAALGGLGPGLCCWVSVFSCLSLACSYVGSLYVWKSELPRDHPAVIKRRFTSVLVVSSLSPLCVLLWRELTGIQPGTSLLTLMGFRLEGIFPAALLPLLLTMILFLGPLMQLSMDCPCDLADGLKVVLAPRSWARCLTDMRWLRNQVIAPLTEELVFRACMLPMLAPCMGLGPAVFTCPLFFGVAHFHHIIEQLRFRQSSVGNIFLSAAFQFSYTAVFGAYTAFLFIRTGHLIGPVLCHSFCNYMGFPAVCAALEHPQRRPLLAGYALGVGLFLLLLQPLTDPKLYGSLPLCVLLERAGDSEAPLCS

outcome, inactive:
Cc1cc(C(=O)N/N=C/c2c3ccccc3cc3ccccc23)n[nH]1
COc1cccc2sc3ccc(C#CC4(O)CCCCC4)cc3c(=O)c12
CCC(=O)Nc1cc(-c2nn(CC(=O)N3CCCCC3)c(=O)c3ccccc23)ccc1N1CCOCC1
CCN(CC)CCCNC(=O)CCc1c(C)n(CC)c2cc(-c3ccccc3OC)nn2c1=O
O=C(O)c1ccc2cccc(Cl)c2c1O
COc1cccc(CNc2nc3nc(C)cc(C)n3n2)c1
N=c1c(C(=O)NCc2ccc(F)cc2)cc2c(=O)n3ccccc3nc2n1Cc1cccnc1
CCCCCCCCNC(C)C(O)c1ccc(SC(C)C)cc1 (configuration not stated)
CS(=O)(=O)Nc1ccccc1C(=O)NC1CC2CCC1C2 (configuration not stated)
Cc1cc2cc(C(=O)N3CCc4c([nH]c5ccccc45)C3c3ccccn3)ccc2o1 (configuration not stated)
COCCCNC(=O)c1cc2cc3cc(OC)ccc3nc2o1
Cc1cc(Cl)c2oc(C(=O)N3CCN(C(=O)c4ccco4)CC3)c(C)c2c1
CCOc1ccc(N(Cc2ccc(OC)cc2)C(=O)c2ccco2)cc1
CCOc1ccc(OCC)c(NC(=O)c2nnn(CC(=O)Nc3cc(C)cc(C)c3)c2N)c1
COc1ccc(C(C(=O)NC2CCCCC2)N(C(=O)c2snc(C(N)=O)c2N)c2ccc(OC)cc2OC)cc1 (configuration not stated)
COc1cccc(-c2cc(C(F)(F)F)n3ncc(S(=O)(=O)c4ccccc4)c3n2)c1
COc1ccc(CCN(C)C(=O)c2ccc(S(=O)(=O)Nc3ccccc3C)cc2)cc1OC
